Results from the supplement of paper PMC6555819.

What was measured:
Assay in all cases: PBM binding z-score (relative to random genomic background probes); higher = stronger binding; sequences stand for … in GC…GCGATTGACAGCGTAGAATGAAGG
[1] = tested on: RARb homodimer (NR concentration 270 nM)
Outline: (§1)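 Random background probes are the reference for binding z-scores. These scores derive from regression-normalized fluorescence on custom Agilent 4×180K protein-binding microarrays incubated 1 h with ligand-free nuclear receptor dimers. Binding was detected with antibodies against each partner (one per run).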

[2] = tested on: RARg:RXRa (NR concentration 270 nM, RXRa partner concentration 90 nM)
Outline: as §1

[3] = tested on: RARg homodimer (NR concentration 270 nM)
Outline: as §1

[4] = tested on: RXRa DBDmut IVT, anti-RXR (DBD mutation: RXRa K156A/R161A, NR concentration 90 nM)
Outline: as §1

[5] = tested on: RXRa homodimer (NR concentration 180 nM)
Outline: as §1

[6] = tested on: THRa:RXRa (NR concentration 90 nM, RXRa partner concentration 90 nM)
Outline: as §1

[7] = tested on: THRa homodimer (NR concentration 90 nM)
Outline: as §1

[8] = tested on: VDR homodimer (NR concentration 270 nM)
Outline: as §1

Sequence	PBM binding z-score [1]	PBM binding z-score [2]	PBM binding z-score [3]	PBM binding z-score [4]	PBM binding z-score [5]	PBM binding z-score [6]	PBM binding z-score [7]	PBM binding z-score [8]
TCTTGTAGATCAAGCAGGTTACGAAAGCCTGAGT	0.377	0.206	-0.118	0.652	0.618	0.537	-0.421	-0.206
TATTGTAGATCAAGCAGGTTAAGAAAGCCTGAGT	0.00937	0.285	0.147	-0.887	0.374	0.288	-0.434	0.132
TTACCAAGGTTAGCTGAGGTCGTTGATCCAACTC	2.06	1.68	1.41	0.854	1.84	5.01	2.13	2.87
TCTGCTAGGTCAACGATGGTCAGCTATTCTGCTA	3.16	3.99	4.93	0.833	2.46	3.03	0.599	-0.371
CTCGAAAGCTCGTGCTCAGGTGAGTATACCAAAC	-0.48	-0.629	-0.592	-0.295	-0.748	0.472	0.274	-0.591
CCTACTGGGCCACGAAAGTTCATTGATTCAGTGA	3.23	2.04	2.29	1.34	1.46	1.74	-0.104	4.01
TCGATTAGTTGATTAGGGCAACCGAAACAGCGGA	0.521	0.102	0.329	0.535	0.0192	0.565	0.154	-0.306
AATACAGGGTCACCGTAGGCCAGAGTACGCACAG	3.94	6.08	5.9	2.62	7.11	4.55	1.77	2.81
CCTAGTTGGTCAAGGTCACACAGGCTATAGGTAC	4.45	4.8	5.13	2.24	4.86	4.16	4.07	4.27
CGTCCAAGGTCAGCAGGTCAGTCAAAGCGACGTG	5	6.35	7.05	2.69	4.85	3.74	2.35	2.03
TCGAGTAGATTAGGGGCATTCAGAATGGCGTCGA	0.0337	-0.202	-0.446	0.574	0.16	0.515	-0.591	0.687
CTACCAGGGTGAACAAGGTCGTTGATTACTATTC	1.69	1.59	0.976	0.927	1.85	3.28	1.27	2.42
TCGAGTAGGTTACTCGGGGCATTCAGCCAACATA	0.524	0.206	0.191	0.42	0.372	1.76	-0.17	0.557
GATACAGGGTCAGCTAGAGACCAGAGTATGGAAA	2.5	4.48	4.19	0.915	3.99	2.5	0.211	0.881
CGTCCAAGGTCAGAGTGGTCAGTGAATGCCGAGT	3.83	4.78	5.48	2.94	3.42	3.59	1.9	2.23
ACTAGTTGGTCAGCTGAGGTCACAAACAATTCGG	4.02	3.8	3.86	0.835	3.71	5.04	4.45	3.58
ACTTACGGGTCGACGAGGTTATAGCACGCGTATA	1.57	2.39	1.72	1.2	2.93	3.05	0.75	2.03
GCATACAGGTAATACAAGGTGAAAGTCCGATTGT	1.04	0.773	0.617	0.25	0.894	4.17	1.16	0.161
GATACAGGGTTAAGGCCAGAGTACGCGTATTGAT	1.34	1.7	1.1	-0.0819	1.76	2.05	0.861	1.02

Sequence	PBM binding z-score [1]	PBM binding z-score [2]	PBM binding z-score [3]	PBM binding z-score [4]	PBM binding z-score [5]	PBM binding z-score [6]	PBM binding z-score [7]	PBM binding z-score [8]
CGTCAAAGTTCAACTAAGGTGACGTAAAGCACGC	4.55	5.96	6.76	4.56	5.33	5.17	1.95	4.18
ATATGTAGGTTACATCCGTGTCATTCAGGCTATG	1.2	1.59	1.21	1.02	1.08	1.4	0.344	0.511
CGAACTAGGTCATACAGGACAGTGAATACATTGA	2.68	3.77	4.03	2.32	2.68	2.83	1.2	1.57
TATACAGGGTCGAAGGCCAGAGTACGAATGTCGA	1.26	1.87	1.72	0.491	2.32	1.16	-0.382	1.23
TCTTGTAGATCAAGCGGGTTAAGAAAGCCTGAGT	0.106	-0.294	-0.546	0.628	0.204	0.221	-0.488	-0.0254
TCGAGTAGGTTAGTCGGGGCGTTCAGCCAACATA	-0.146	-0.702	-0.632	0.213	-0.538	0.808	-0.254	-0.484
TCTATCAGTTGATTAGGGCAACCGAAACAGCGGA	0.548	0.522	0.467	0.825	0.276	0.643	-0.0881	-0.1
ATCGAAAGGTCGTGAGGTCAGTATACAGAAAGGC	4.83	6.17	5.53	2.13	6.57	4.25	3.19	3.51
CGTCCAAGGTCGGAGAGGTCAGTGAATGCCGAGT	4.01	4.23	4.66	2.06	3.74	3.34	1.31	3.93
ACCTCTAGGTAAAAGTTCAGTGAATCCCGAGGAT	2.22	1.17	1.56	0.969	1.22	0.914	-0.324	1.21
AATCAAAGTTCAGGACGAGGTAACGTAAAGCACG	3.22	4.66	4.55	2.68	2.92	3.92	1.58	2.06
ATCTCTCGGTAAAGATAGTTCAGTGAATGCAAAT	1.07	0.757	0.753	-0.259	0.154	0.376	0.031	0.334
CCTTACGGGTCACTCCAGGTTAGAGCATCGGAGT	3.08	4.43	4.37	1.55	4.07	4.81	0.277	1.18
TAACCTAGGTCATGGGCCAGTATACCACGCGAAC	3.63	5.07	5.12	1.07	4.02	3.3	1.87	1.35
GGAACGAGGGCAAATTGATAGCAGAGTTTGATGG	1.18	1.48	1.67	2.21	1	0.906	-0.171	1.31
TCTTGTAGAACAAAGGTTAAGAAAGCCGAAGCCT	1.45	1.55	0.851	0.724	2.32	1.05	-0.79	-0.438
ATATGTAGGTTGCATCCGGGTCATTCAGGCTATG	2.16	2.04	1.12	0.735	2.28	3.03	1.96	2.66
CCTATTAGTTGCCCATAAGGGCAACCGAAGCTCG	1.75	0.539	0.688	0.215	0.507	1.65	1.67	0.922
TAGCATAGGTCAGATCGGGCCAGTATACGCTATA	2.53	3.8	3.77	-0.503	2.97	4.24	-1.1	-0.438

Sequence	PBM binding z-score [1]	PBM binding z-score [2]	PBM binding z-score [3]	PBM binding z-score [4]	PBM binding z-score [5]	PBM binding z-score [6]	PBM binding z-score [7]	PBM binding z-score [8]
ACTCGGAGGACAATGGTCAGAGCTACGCCAGTGA	0.454	0.217	0.925	0.216	-0.0471	0.235	-0.526	-0.36
GCTGCTAGGTCAACTGATGGTCAGATAAAGCTCG	3.52	5.33	5.41	1.79	3.01	2.9	1.07	0.346
CTCGAAAGGTCCTGCTCAGGTGAGTATACCAAAC	0.614	0.95	0.414	-0.0806	0.666	2.11	0.634	-0.488
ATCTCTAGGTAAAGATAGTTCATTGAATGCAAAT	1.46	1.01	0.983	0.467	0.854	1.28	0.302	1.98
TCTAGTTGGTCAAATGTCACACACTCGAAATGCG	1.64	1.73	1.78	1.24	1.68	0.653	0.677	0.702
TCTTGTAGATCAACAGGAGGTTAAGAGAGATCGA	0.58	1.1	0.453	0.0129	0.887	1.01	-0.746	-0.539
CTCGAAAGGTCGTGCTCGGGTGAGTATACCAAAC	2.72	5.23	3.77	1.4	4.73	3.75	0.478	0.996
AGAATGAGGTTACCAAAGATCAGGGTAACGCTTG	1.37	2.15	1.95	1.3	3.07	3.1	1.43	0.478
TTACCACGGTGAAAGGTCGTTGATGCACGCCTTG	1.77	2.34	1.01	0.51	3.04	1.69	0.129	1.53
TGAATGAGGTTATAAGATCAGGGTACGTTGCAAA	0.678	1.49	1	0.96	2.09	2.04	0.622	1.73
TATACAGGGTCAAAGGCCATAGTACGAATGTCGA	3.79	5.96	5.29	3.05	7.75	3.78	0.843	3.25
CGTCCAAGGTGAATGCTAGGTCAGTGAAAGCATT	2.81	3.71	1.91	-0.198	1.02	3.27	1.59	-0.00133
GCTAGCAGGCCATTTGGGTCCCTCAATGACGGGC	-0.901	-0.417	-0.379	-0.721	-0.4	0.249	-1.01	-0.499
TAGCCTAGGCCATGCGGGCCAGTATAGTGTCGGC	-0.484	-0.409	-0.0767	-1.68	-0.471	-0.614	-1.02	-1.02
CTCGAAAGGTAGTGCTCAGGTGAGTATACCAAAC	-0.0122	-0.12	0.0951	-0.0232	-0.198	1.61	0.482	-0.438
TCATATAGGTAAATGCGAGGTGAAAGTCCGATCT	1.05	0.929	0.538	1.89	1.18	2.78	1.54	0.605
CAGCCTAGGTCAGGGCAAGTATAGGAGGAACGTT	2.89	3.37	4.42	0.0937	2.07	2.2	0.481	-0.0774
CTACCAAGGTGAACAAGGTCGTTGCTTACTATTC	2.09	1.83	1.34	1.73	2.12	3.15	2.03	2.89
